Inconclusive results are not listed. The source made the active and inactive calls. Unless noted, calls come from the whole dose curve; as a rule, active = well fitted curve in the direction sought with a large enough effect; inconclusive = small, poorly fitted or top-dose-only effect, or another doubt; inactive = no such curve, though single readings can be large; an effect the other way counts as inactive or inconclusive.
Key:
[1] = AP1 Signaling Pathway (AID 357; active = well fitted curve in either direction with a large enough effect, not every such curve was filed as active;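 note: ME-180 reporter cells stimulated with EGF at its EC50 level; % is set by controls: 0 for no effect and ±100 for the full control effect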); conditions: ME-180 AP-1-bla reporter, EGF-induced, beta-lactamase ratio, 5 h; at 7.69 µM (top of the series) unless noted
Procedure, shortened: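 Titration-series screen for positive or negative modulators of EC50 EGF-induced signaling in ME-180 cells carrying an AP-1-driven beta-lactamase reporter. After 5 hours at 37 degrees Celsius, CCF4 460nm/530nm emission ratio gave %Activity; AC50 values derived.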

[2] = target: Cytochrome P450 1A2 (Homo sapiens) (UniProt P05177); test: p450-cyp1a2 (AID 410; calls by dose curve; note: potency is the fitted concentration of half-maximal effect;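 for activity change, negative = inhibition: -100% = full effect of reference inhibitor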)
Procedure, shortened: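 20nM CYP1A2, 100uM Luciferin-ME (=Km), 100mM KPO4; cpd 10 min RT; +NADPH regen, 60 min RT; stop/detect 20 min; luminescence. Normalized to furafylline 57 uM = full inhibition.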

[3] = NFAT Signaling Pathway (AID 444; active = well fitted curve in either direction with a large enough effect, not every such curve was filed as active;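 note: carbachol stimulus at about its EC50 of 1 µM final; % is set by controls: 0 for no effect and ±100 for the full control effect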); conditions: Jurkat NFAT-bla M1, carbachol, beta-lactamase ratio, 5 h; at 7.69 µM (top of the series) unless noted
Procedure, shortened: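 Jurkat cells carrying an NFAT-driven β-lactamase reporter and co-transfected muscarinic M1 receptor were treated with compound plus carbachol (1 uM final, an EC50 level) for 5 h at 37 °C. CCF4 loading followed for 1 h at RT; 460/530 nm ratio gave %activity.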

[4] = Stat Signaling Pathway (AID 446; active = well fitted curve in either direction with a large enough effect, not every such curve was filed as active;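 note: ME-180 cervical cancer cells given 40 pM IL-6 alongside compound; SIE-controlled beta-lactamase reporter measured as 460/530 nm FRET emission ratio; % is set by controls: 0 for no effect and ±100 for the full control effect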); conditions: ME-180 (cervical carcinoma) SIE beta-lactamase reporter, IL-6 stimulated, 5 h; at 7.69 µM (top of the series) unless noted
Procedure, shortened: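 Normalization used AC90 stimulation (300 pM IL-6) and AC90 inhibition (125 nM pan-JAK inhibitor at 40 pM IL-6). The underlying signal is SIE-driven beta-lactamase in ME-180 cells after 5 h IL-6 exposure with compound.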

[5] = target: Glucocorticoid receptor (Homo sapiens) (UniProt P04150); test: GR-GFP Redistribution (AID 450;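 active = compounds whose dose series gives a full or clear partial fitted curve of increased nuclear translocation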; note: potency is the fitted concentration of half-maximal effect); conditions: U2OS GR-GFP nuclear translocation, laser cytometry, 2 h
[6] = target: Glucocorticoid receptor (Homo sapiens) (UniProt P04150); test: GR-EFC Redistribution (AID 451; calls by dose curve; note: potency is the fitted concentration of half-maximal effect); conditions: CHO-K1 GR-EFC translocation, beta-gal luminescence, 2 h
Procedure, shortened: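 CHO-K1 cells stably expressing nuclear-localized β-gal enzyme acceptor and GR fused C-terminally to the enzyme donor fragment; ligand-driven nuclear translocation restores β-gal by complementation. Compounds titrated up to 46 uM final, 2 h at 37 °C; luminescence read.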

[7] = target: Mitogen-activated protein kinase 10 (Mus musculus) (UniProt Q61831); test: JNK3 AlphaScreen Assay (AID 530; active = well fitted curve in either direction with a large enough effect, not every such curve was filed as active;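 note: kinase came from lysate of stimulated human HepG2 cells; signal reports phosphorylation of biotinylated GST-cJun 1-79 at Ser73 with 10 µM ATP; % is set by controls: 0 for no effect and ±100 for the full control effect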)
Procedure, shortened: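 Biotinylated GST-cJun(1-79) served as substrate for JNK3 in HepG2 lysates stimulated with IL-1beta and TNF-alpha. ATP was 10 uM final, pH 7.6. Ser73 phosphorylation was quantified by AlphaScreen (680 nm excitation).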

[8] = target: 3',5'-cyclic-AMP phosphodiesterase 4B (Homo sapiens) (UniProt Q07343); test: qHTS Assay for Inhibitors of PDE-IV (AID 607; active = well fitted activation curve with a large enough effect in the main read-out, with a control signal flat, not every such curve was filed as active; note: % of control where 0% means no effect)
Procedure, shortened: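 HEK293 ACTOne cells with CNG channel (1000/well), endogenous PDE4; membrane potential dye, compounds up to 22.9 uM final. Fluorescence Ex 535/Em 590; RO 20-1724 (100 uM final) as reference.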

[9] = target: Guanine nucleotide-binding protein G(i) subunit alpha-1 (Homo sapiens) (UniProt P63096); test: qHTS Assay for Inhibitors of RGS12 GoLoco Motif Activity (Green Fluorophore) (AID 879);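 note: 0% = labeled peptide with Gαi1 and full inhibition = labeled peptide alone without protein; negative values mean loss of peptide binding seen as reduced polarization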
Procedure, shortened: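 A drop in FITC polarization marked displacement of the FITC-tagged RGS12 GoLoco peptide (10 nM) from Gαi1 (50 nM). Compounds were incubated 10 min at room temperature in Tris pH 7.5 buffer containing 150 mM NaCl, 0.1 mM GDP and 0.05% NP40; unlabeled peptide titration served as control.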

[10] = target: Cytochrome P450 2D6 (Homo sapiens) (UniProt P10635); test: qHTS Assay for Inhibitors and Substrates of Cytochrome P450 2D6 (AID 891); note: potency is the fitted concentration of half-maximal effect; nearly all actives have a fitted effect of over 60% in size
Procedure, shortened: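 Luminescent read-out of luciferin formed by 5 nM human CYP2D6 demethylating 30 uM Luciferin-ME EGE (Km level) over 60 min at room temperature after NADPH regeneration addition. Data normalized to full inhibition by 1.43 uM quinidine.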

[11] = target: Muscarinic acetylcholine receptor M1 (Rattus norvegicus) (UniProt P08482); test: qHTS Assay for Antagonists of Acetylcholine Muscarinic M1 Receptor: Measurement of IP-One Response (AID 944); note: nearly all actives have a fitted effect of over 75% in size
Procedure, shortened: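 Read-out: HTRF competition between d2-IP1 and Eu-cryptate anti-IP1 antibody, emission 620 and 665 nm. Stimulus was carbachol, EC80 (200 nM), for 30 min in M1-CHO cells (rat receptor), after 10 min compound pre-treatment.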

[12] = target: Pyruvate kinase (Leishmania mexicana) (UniProt Q27686); test: qHTS Validation Assay for Inhibitors of Leishmania Mexicana Pyruvate Kinase (AID 945);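 note: 0% = DMSO only neutral control wells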
Procedure, shortened: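 Mutant LmPYK (E451W), 0.2 nM, plus 0.5 mM PEP and 0.1 mM ADP in 50 mM imidazole pH 7.2 containing 0.01% Tween 20 and 0.05% BSA. Incubated 1 h at room temperature; luminescence via PKLight, normalized to DMSO.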

[13] = target: Pyruvate kinase PKM (Homo sapiens) (UniProt P14618); test: qHTS Assay for Activators of Human Muscle Pyruvate Kinase (AID 954; active = well fitted curve in the direction sought with a large enough effect, not every such curve was filed as active;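 note: 0% = uninhibited enzyme and -100% = no enzyme or full thiadiazolimine inhibition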)
Procedure, shortened: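 Compound pinned into substrate mix (0.5 mM PEP, 0.1 mM ADP), then 0.1 nM PKM2 added; 1 h, RT. Stop/detection luciferase reagent added, luminescence read. Normalized to no-inhibition and no-enzyme or reference-inhibitor controls.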

[14] = target: Alpha-galactosidase A (Homo sapiens) (UniProt P06280); test: Counterscreen for Glucocerebrosidase Inhibitors: qHTS Assay for Human alpha-Galactosidase at pH 4.5 (AID 992); note: 0% is about no effect
Procedure, shortened: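 Steps: enzyme (2 nM final), then compound across 0.7 nM to 77 uM, then 80 uM fluorogenic galactopyranoside substrate; incubate 20 min at room temperature; quench at pH 10; measure fluorescence at 365/440 nm.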

[15] = target: alpha-glucosidase (Oryza sativa, rice) (UniProt Q653V4); test: Counterscreen for Glucocerebrosidase Inhibitors: qHTS Assay for Rice alpha-Glucosidase at pH 5.0 (AID 997);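 note: 0% = full activity with enzyme and -100% = basal without enzyme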
Procedure, shortened: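 Endpoint fluorogenic assay at pH 5.0: compounds (0.7 nM to 77 uM) titrated against 4 nM rice enzyme and 400 uM 4-MU-alpha-glucoside for 20 min at room temperature; NaOH/glycine stop, read ex 365/em 440 nm, Hill-fitted AC50.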

[16] = qHTS Assay for Identification of Small Molecule Agonists for Thrombopoietin (TPO) Signaling Pathway (AID 917); note: % is set by controls: 0 for no effect and ±100 for the full control effect
Procedure, shortened: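 First, Ba/F3 cells with human TPO receptor were held overnight without IL-3. Next, compounds and TPO (26 pM final) were added. After 24 hrs at 37 C, luciferase detection reagent was added and luminescence measured following 10 min at room temperature.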

[17] = target: Muscarinic acetylcholine receptor M1 (Rattus norvegicus) (UniProt P08482); test: qHTS Assay for Antagonists of Acetylcholine Muscarinic M1 Receptor: Kinetic Measurement of Intracellular Calcium Response (AID 943);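 note: Fluo-4 calcium signal as peak divided by basal fluorescence over 4 min; nearly all actives have a fitted effect of over 75% in size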
Procedure, shortened: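 Read-out: peak over basal Fluo-4 fluorescence, kinetic at 1 Hz for 4 min after EC80 carbachol (100 nM final). Rat M1-CHO cells, dye loaded 1 h at 37C, compound added 10 min before agonist.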

[18] = target: Cytochrome P450 3A4 (Homo sapiens) (UniProt P08684); test: qHTS Assay for Activators of Cytochrome P450 3A4 (AID 885); note: nearly all actives have a fitted effect of over 65% in size
Procedure, shortened: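 Human CYP3A4 dealkylates Luciferin-PPXE to luciferin, which luciferase detection converts to light. Substrate was at its KM (25uM), buffer 200mM KPO4, reaction 60 min at RT.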

Chain of Cytochrome P450 1A2 (Homo sapiens) (P05177 whole entry, looked up): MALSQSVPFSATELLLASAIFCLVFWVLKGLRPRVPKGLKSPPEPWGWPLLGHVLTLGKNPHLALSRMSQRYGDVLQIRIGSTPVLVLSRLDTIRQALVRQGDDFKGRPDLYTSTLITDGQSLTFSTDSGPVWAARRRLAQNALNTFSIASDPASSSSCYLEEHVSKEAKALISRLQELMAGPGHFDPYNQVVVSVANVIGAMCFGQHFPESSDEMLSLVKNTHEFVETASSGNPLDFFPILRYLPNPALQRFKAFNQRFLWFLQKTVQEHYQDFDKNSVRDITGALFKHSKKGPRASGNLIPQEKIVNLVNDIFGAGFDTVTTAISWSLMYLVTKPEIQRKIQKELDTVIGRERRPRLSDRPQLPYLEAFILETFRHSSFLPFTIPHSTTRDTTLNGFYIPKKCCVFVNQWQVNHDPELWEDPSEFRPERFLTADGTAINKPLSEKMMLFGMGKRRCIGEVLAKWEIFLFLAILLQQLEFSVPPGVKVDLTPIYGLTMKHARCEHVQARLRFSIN
Chain of 3',5'-cyclic-AMP phosphodiesterase 4B (Homo sapiens) (Q07343 whole entry, looked up): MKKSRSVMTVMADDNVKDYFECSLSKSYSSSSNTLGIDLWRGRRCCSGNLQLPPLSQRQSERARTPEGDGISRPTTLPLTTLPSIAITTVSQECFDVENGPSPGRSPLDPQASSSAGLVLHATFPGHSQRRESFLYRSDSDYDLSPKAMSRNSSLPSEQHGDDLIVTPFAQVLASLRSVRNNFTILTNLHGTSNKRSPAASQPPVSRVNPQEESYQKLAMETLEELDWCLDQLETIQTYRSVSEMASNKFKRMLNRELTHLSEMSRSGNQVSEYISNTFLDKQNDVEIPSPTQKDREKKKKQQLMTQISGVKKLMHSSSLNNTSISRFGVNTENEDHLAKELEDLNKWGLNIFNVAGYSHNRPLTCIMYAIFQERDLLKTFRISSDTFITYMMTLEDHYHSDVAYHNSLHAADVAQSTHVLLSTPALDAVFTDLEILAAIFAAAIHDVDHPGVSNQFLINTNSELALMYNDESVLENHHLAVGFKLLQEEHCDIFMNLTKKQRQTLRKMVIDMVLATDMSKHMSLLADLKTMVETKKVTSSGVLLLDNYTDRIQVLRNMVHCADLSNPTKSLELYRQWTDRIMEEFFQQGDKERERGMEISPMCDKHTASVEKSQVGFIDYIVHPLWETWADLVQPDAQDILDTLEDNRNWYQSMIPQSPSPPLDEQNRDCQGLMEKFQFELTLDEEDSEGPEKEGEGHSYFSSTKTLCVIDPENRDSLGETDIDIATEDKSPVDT
Chain of Cytochrome P450 3A4 (Homo sapiens) (P08684 whole entry, looked up): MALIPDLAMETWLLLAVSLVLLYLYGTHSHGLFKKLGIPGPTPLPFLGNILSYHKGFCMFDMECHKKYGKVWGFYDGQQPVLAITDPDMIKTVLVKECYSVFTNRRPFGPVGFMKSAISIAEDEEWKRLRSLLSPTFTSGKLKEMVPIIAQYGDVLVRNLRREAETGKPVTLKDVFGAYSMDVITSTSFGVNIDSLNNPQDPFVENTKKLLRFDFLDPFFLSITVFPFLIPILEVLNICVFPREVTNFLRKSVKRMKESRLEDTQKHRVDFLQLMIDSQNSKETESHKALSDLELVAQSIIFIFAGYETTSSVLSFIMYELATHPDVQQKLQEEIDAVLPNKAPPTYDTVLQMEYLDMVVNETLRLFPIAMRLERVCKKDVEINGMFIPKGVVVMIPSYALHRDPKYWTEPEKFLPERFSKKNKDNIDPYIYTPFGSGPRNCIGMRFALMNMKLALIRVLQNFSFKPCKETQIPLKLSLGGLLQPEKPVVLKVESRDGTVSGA
Chain of Guanine nucleotide-binding protein G(i) subunit alpha-1 (Homo sapiens) (P63096 whole entry, looked up): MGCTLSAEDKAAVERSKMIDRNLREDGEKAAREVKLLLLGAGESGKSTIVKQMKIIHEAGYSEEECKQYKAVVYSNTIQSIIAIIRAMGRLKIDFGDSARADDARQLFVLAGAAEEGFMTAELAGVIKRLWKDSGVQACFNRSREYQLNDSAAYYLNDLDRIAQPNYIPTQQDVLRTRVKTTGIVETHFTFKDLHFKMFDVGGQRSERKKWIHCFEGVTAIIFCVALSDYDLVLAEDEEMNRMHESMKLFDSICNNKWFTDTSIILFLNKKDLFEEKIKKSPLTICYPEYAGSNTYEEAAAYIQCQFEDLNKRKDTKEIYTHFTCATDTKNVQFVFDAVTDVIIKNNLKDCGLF
Chain of Muscarinic acetylcholine receptor M1 (Rattus norvegicus) (P08482 whole entry, looked up): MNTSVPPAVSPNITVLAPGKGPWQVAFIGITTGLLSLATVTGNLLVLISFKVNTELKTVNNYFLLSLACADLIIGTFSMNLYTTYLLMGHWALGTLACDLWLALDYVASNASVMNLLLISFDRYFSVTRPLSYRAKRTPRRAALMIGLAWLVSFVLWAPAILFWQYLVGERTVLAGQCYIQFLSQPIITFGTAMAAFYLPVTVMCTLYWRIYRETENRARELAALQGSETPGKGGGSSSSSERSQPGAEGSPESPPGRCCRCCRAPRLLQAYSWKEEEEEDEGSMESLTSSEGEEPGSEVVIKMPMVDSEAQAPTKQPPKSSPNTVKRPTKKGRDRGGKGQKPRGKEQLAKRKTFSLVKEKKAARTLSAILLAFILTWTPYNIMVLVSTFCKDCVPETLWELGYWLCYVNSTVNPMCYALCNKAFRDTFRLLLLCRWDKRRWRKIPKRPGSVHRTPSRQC
Chain of Pyruvate kinase PKM (Homo sapiens) (P14618 whole entry, looked up): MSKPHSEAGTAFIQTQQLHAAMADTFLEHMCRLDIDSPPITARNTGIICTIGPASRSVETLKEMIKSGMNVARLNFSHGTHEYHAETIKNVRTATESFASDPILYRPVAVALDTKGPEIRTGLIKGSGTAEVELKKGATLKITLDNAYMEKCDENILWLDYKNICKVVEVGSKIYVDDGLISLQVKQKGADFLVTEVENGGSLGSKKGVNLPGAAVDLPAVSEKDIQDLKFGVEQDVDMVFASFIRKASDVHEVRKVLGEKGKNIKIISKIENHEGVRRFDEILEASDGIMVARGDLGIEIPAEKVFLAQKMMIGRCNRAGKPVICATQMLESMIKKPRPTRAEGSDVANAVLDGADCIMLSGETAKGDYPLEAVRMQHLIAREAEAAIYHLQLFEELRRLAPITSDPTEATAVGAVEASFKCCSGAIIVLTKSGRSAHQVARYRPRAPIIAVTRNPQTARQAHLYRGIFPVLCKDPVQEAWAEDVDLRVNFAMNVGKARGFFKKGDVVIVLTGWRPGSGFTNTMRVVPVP
Chain of Glucocorticoid receptor (Homo sapiens) (P04150 whole entry, looked up, the tested form may be a part): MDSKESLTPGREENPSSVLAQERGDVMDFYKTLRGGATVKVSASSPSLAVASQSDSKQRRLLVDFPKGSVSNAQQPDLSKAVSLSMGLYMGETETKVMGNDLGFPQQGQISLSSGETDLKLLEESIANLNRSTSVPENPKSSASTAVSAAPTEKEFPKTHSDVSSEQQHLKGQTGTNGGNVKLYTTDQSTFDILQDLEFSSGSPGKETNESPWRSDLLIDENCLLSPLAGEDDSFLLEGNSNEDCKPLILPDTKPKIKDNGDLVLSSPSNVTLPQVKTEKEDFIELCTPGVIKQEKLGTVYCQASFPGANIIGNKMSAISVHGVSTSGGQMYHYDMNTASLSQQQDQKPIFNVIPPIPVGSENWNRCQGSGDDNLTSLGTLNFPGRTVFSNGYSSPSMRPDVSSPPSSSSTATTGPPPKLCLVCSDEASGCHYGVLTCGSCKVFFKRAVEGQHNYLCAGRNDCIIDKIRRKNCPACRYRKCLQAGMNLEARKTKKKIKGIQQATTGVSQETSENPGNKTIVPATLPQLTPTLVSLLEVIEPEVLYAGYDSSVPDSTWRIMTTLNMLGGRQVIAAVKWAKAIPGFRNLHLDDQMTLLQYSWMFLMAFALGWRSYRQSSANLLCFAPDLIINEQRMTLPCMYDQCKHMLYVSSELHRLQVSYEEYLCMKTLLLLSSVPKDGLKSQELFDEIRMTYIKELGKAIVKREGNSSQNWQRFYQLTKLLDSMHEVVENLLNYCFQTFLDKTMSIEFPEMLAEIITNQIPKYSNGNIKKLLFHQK
Chain of Alpha-galactosidase A (Homo sapiens) (P06280 whole entry, looked up): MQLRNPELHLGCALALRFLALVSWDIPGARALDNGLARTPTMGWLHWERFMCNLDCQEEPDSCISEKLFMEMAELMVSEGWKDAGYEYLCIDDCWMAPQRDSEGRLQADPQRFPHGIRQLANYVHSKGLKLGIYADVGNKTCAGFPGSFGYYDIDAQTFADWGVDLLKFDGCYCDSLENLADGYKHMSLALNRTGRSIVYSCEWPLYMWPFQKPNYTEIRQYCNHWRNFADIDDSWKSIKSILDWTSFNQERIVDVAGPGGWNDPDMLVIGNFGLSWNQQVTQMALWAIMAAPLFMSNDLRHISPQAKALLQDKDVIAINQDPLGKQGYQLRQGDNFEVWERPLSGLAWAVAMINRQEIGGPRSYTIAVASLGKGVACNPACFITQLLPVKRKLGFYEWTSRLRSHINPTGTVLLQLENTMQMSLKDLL
Chain of Pyruvate kinase (Leishmania mexicana) (Q27686 2-499 E452W): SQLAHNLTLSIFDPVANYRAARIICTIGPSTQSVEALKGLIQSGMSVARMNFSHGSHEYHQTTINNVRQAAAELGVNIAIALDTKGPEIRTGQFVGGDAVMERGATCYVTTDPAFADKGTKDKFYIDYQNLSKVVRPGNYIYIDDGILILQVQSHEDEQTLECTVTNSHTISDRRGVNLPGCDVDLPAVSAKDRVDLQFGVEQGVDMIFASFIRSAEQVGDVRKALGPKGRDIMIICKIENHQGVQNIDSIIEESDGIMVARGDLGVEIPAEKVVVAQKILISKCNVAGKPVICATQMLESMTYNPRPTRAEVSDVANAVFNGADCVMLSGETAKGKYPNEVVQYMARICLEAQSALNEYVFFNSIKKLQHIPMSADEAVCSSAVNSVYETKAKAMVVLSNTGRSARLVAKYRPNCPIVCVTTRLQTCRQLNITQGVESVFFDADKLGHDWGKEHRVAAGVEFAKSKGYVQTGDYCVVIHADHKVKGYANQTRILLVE

CN1CCc2cc(Cl)c(O)cc2[C@H](c2ccccc2)C1
active: Potency [2] 31.6 µM | Potency [10] 0.631 µM
inactive: activity change, negative = inhibition [1] 15.7% [at 38 µM] | activity change, negative = inhibition [3] -3.81% [at 38 µM] | activity, negative = inhibition [4] 19.6% [at 38 µM] | Potency [5] > 46 µM | Potency [6] > 46 µM | Potency [7] | Potency [8] | outcome [9] | Potency [11] | outcome [12] | outcome [13] | outcome [14] | Potency [15]

C[C@H]1CN(S(=O)(=O)c2cccc3cnccc23)CCN1
inactive: activity change, negative = inhibition [1] -12.4% [at 38 µM] | Potency [2] | activity change, negative = inhibition [3] 1.25% [at 38 µM] | activity, negative = inhibition [4] 2.7% [at 38 µM] | Potency [5] > 46 µM | Potency [6] > 46 µM | Potency [7] | Potency [8] | outcome [9] | outcome [16] | Potency [17] | Potency [11] | outcome [12] | outcome [13] | outcome [14] | Potency [15]

COc1ccc2c(c1)CCC1C2CC[C@]2(C)[C@H](NCCCCCCN3C(=O)C=CC3=O)CC[C@@H]12 (stereo partly drawn)
inactive: activity change, negative = inhibition [1] -7.36% [at 38 µM] | Potency [2] | activity change, negative = inhibition [3] 12.6% [at 38 µM] | activity, negative = inhibition [4] 1% [at 38 µM] | Potency [5] > 46 µM | Potency [6] > 46 µM | Potency [7] | Potency [8] | outcome [9] | outcome [12] | outcome [13] | outcome [14] | Potency [15]

Nc1ncnc2c1nc(Sc1ccc(Cl)cc1)n2[C@@H]1O[C@H]2COP(=O)(O)O[C@@H]2[C@H]1O
inactive: activity change, negative = inhibition [1] 6.42% [at 38 µM] | Potency [2] | activity change, negative = inhibition [3] -0.761% [at 38 µM] | activity, negative = inhibition [4] 5.32% [at 38 µM] | Potency [5] > 46 µM | Potency [6] > 46 µM | Potency [7] | Potency [8] | outcome [9] | outcome [16] | Potency [17] | Potency [11] | outcome [13] | outcome [14] | Potency [15]

COc1cc([C@@H](O)CO)ccc1OS(=O)(=O)O
inactive: activity change, negative = inhibition [1] 6.76% [at 38 µM] | Potency [2] | activity change, negative = inhibition [3] 4.87% [at 38 µM] | activity, negative = inhibition [4] 7.18% [at 38 µM] | Potency [5] > 46 µM | Potency [6] > 46 µM | Potency [7] | Potency [8] | outcome [9] | outcome [16] | outcome [12] | outcome [13] | outcome [14] | Potency [15]

NC(=S)NCCC[C@@H](N)C(=O)O
inactive: activity change, negative = inhibition [1] 4.46% [at 38 µM] | Potency [2] | activity change, negative = inhibition [3] 4.17% [at 38 µM] | activity, negative = inhibition [4] -8.44% [at 38 µM] | Potency [5] > 46 µM | Potency [6] > 46 µM | Potency [7] | Potency [8] | outcome [9] | Potency [18] | outcome [16] | Potency [11] | outcome [13] | outcome [14] | Potency [15]

O=C1O/C(=C\Br)CC[C@@H]1c1cccc2ccccc12
inactive: activity change, negative = inhibition [1] -0.931% [at 38 µM] | Potency [2] | activity change, negative = inhibition [3] -0.824% [at 38 µM] | activity, negative = inhibition [4] 4.17% [at 38 µM] | Potency [5] > 46 µM | Potency [6] > 46 µM | Potency [7] | Potency [8] | outcome [9] | Potency [18] | Potency [17] | Potency [11] | outcome [14] | Potency [15]

Oc1ccc([C@@H]2CNCc3sccc32)cc1O
inactive: activity change, negative = inhibition [1] -15.6% [at 38 µM] | Potency [2] | activity change, negative = inhibition [3] 8.54% [at 38 µM] | activity, negative = inhibition [4] 5.59% [at 38 µM] | Potency [5] > 46 µM | Potency [6] > 46 µM | Potency [7] | Potency [8] | outcome [9] | Potency [18] | Potency [11] | outcome [12] | outcome [13] | outcome [14] | Potency [15]

C[C@@H]1O[C@@H](n2cc(F)c(=O)[nH]c2=O)[C@H](O)[C@@H]1O
inactive: activity change, negative = inhibition [1] -3.92% [at 38 µM] | Potency [2] | activity change, negative = inhibition [3] 3.74% [at 38 µM] | activity, negative = inhibition [4] 21.9% [at 38 µM] | Potency [5] > 46 µM | Potency [6] > 46 µM | Potency [7] | Potency [8] | outcome [9] | outcome [16] | Potency [11] | outcome [12] | outcome [13] | outcome [14] | Potency [15]

O=C(O)/C=C\c1cnc[nH]1
inactive: activity change, negative = inhibition [1] 4.19% [at 38 µM] | Potency [2] | activity change, negative = inhibition [3] 9.72% [at 38 µM] | activity, negative = inhibition [4] 3.14% [at 38 µM] | Potency [5] > 46 µM | Potency [6] > 46 µM | Potency [7] | Potency [8] | outcome [9] | Potency [18] | outcome [16] | Potency [17] | Potency [11] | outcome [13] | outcome [14] | Potency [15]
